PubChem BioAssay (EPA / NIEHS)
“And” between values parts separate entries of the source, which are not always exact repeats. Identical values can stand only once. Inconclusive results are not listed. The source made the active and inactive calls. The calls were made as follows, unless noted: active = hit-call score of the fitted dose curve at least 0.9, where 1 is the maximum; inconclusive = response in the unintended direction; inactive = score below 0.9.

Assays:
DIO2 (gene 1734) = experiment: CCTE_GLTED_hDIO2: CCTE's human Deiodinase 2 (DIO2) Inhibition Assay, Great Lakes Toxicology and Ecology Division (GLTED) Lab (AID 2284050)
Method in brief: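 Triplicate cell-free incubations (3 h) of human DIO2 with chemical preceded colorimetric Sandell-Kolthoff quantitation of liberated iodide; DMSO served as negative control for curve fitting.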

DIO3 (gene 1735) = experiment: CCTE_GLTED_hDIO3: CCTE's human Deiodinase 3 (DIO3) Inhibition Assay, Great Lakes Toxicology and Ecology Division (GLTED) Lab (AID 2284055);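 also: potency is for inhibition seen as loss of released iodide signal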
Method in brief: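 Steps: incubate adenovirus-produced hDIO3 with chemical for 3 hours; detect freed iodide via cerium-arsenic Sandell-Kolthoff colorimetry; compare with DMSO baseline.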

[1] = target: Estrogen receptor (Homo sapiens) (UniProt P03372); experiment: CCTE_Deisenroth_AIME_96WELL_LUC_Active: CCTE's 96-well Estrogen Receptor Transactivation Assay with AIME metabolic competence (ERTA luciferase; metabolism positive), Deisenroth Lab (AID 2284023)
Method in brief: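 Metabolism-positive mode: induced rat hepatic S9 in alginate microspheres conditions test solutions (0.002 - 200 uM, 10 points) for 2 hours. VM7Luc4E2 ER luciferase reporter cells then exposed 24 h; positive-direction fit against 17beta-estradiol, n=4 typical.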

[2] = target: Estrogen receptor (Homo sapiens) (UniProt P03372); experiment: CCTE_Deisenroth_AIME_96WELL_LUC_Inactive: CCTE's 96-well Estrogen Receptor Transactivation Assay without AIME metabolic competence (ERTA luciferase; metabolism negative), Deisenroth Lab (AID 2284025)
Method in brief: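 Metabolism-negative arm: chemicals (0.002–200 uM, 10 points) incubated 2 h with alginate-water microspheres, then medium moved onto VM7Luc4E2 cells for 24 h luciferase read-out. Positive direction vs 17beta-estradiol; n≥4 experiments.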

[3] = UKN5_HCS_SBAD2_cell_viability: Viability Assessment in the University of Konstanz (UKN) Leist Lab Neurite Outgrowth Assay in human iPSC-derived immature Dorsal Root Ganglia Neurons (UKN5) (AID 2284056; active = hit-call score of the fitted dose curve at least 0.9, where 1 is the maximum; inactive = score below 0.9)
Method in brief: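 iPSC-derived immature peripheral neurons (SBAD2) seeded on Matrigel with CHIR99021, SU5402 and DAPT, dosed 1 h later for 24 h. Viability from Hoechst H-33342 and calcein-AM live staining, high-content imaging; bidirectional fit versus DMSO.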

[4] = UKN5_HCS_SBAD2_neurite_outgrowth: University of Konstanz (UKN) Leist Lab Neurite Outgrowth Assay in human iPSC-derived immature Dorsal Root Ganglia Neurons (UKN5) (AID 2284070; active = hit-call score of the fitted dose curve at least 0.9, where 1 is the maximum; inactive = score below 0.9); details: actives raise or lower the signal
Method in brief: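 Neurite outgrowth is quantified as calcein-AM-labelled neurite area in human iPSC-derived peripheral neurons treated for 24 h, starting 1 h after plating in medium with CHIR99021 (1.5 uM), SU5402 (5 uM) and DAPT (5 uM).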

[5] = UKN4_HCS_LUHMES_neurite_outgrowth: University of Konstanz (UKN) Leist Lab Neurite Outgrowth Assay in human LUHMES cells (UKN4) (AID 2284206; active = hit-call score of the fitted dose curve at least 0.9, where 1 is the maximum; inactive = score below 0.9); details: actives raise or lower the signal
Method in brief: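 Neurite area in dopaminergic-model LUHMES neurons is measured by high-content imaging of calcein-AM after 24 h treatment starting shortly after day-2 replating; Hoechst staining tracks viability.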

[6] = UKN4_HCS_LUHMES_cell_viability: Viability Assessment in the University of Konstanz (UKN) Leist Lab Neurite Outgrowth Assay in human LUHMES cells (UKN4) (AID 2284232; active = hit-call score of the fitted dose curve at least 0.9, where 1 is the maximum; inactive = score below 0.9)
Method in brief: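 Measured in replated, 2-day-differentiated LUHMES cells treated 24 h; stained 30 min with H-33342 and calcein-AM before high-content imaging.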

Estrogen receptor (Homo sapiens), sequence (P03372 whole entry, looked up): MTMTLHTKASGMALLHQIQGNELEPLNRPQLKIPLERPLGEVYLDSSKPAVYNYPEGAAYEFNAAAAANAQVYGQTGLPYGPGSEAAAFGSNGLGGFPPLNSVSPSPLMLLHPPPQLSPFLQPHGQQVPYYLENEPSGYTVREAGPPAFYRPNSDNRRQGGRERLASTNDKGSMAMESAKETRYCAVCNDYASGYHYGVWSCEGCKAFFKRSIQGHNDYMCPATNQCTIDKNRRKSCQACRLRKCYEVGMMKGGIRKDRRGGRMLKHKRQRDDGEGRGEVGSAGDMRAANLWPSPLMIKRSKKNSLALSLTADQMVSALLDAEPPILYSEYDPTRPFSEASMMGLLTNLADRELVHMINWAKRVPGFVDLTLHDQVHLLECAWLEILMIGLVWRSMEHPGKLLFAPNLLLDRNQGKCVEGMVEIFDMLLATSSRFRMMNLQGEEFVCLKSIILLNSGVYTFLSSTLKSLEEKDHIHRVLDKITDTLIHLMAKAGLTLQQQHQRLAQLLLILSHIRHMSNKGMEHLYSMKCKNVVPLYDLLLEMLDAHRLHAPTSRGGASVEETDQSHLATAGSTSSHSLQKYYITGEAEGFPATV

Which AC50 (DIO2 (gene 1734)) does the source give for `COc1cc(O)c(CC=C(C)C)c(O)c1C(=O)/C=C/c1ccc(O)cc1` here?
Its AC50 is 215 nM (active) and 797 nM (active).

And the AC50 (DIO3 (gene 1735))?
Its AC50 is 150 nM (active) and 222 nM (active).

For `C(#Cc1ccccc1)c1ccccc1`, which AC50 [1] is on record?
Its AC50 is 32.3 µM (active).

What about the AC50 [2] of the same compound?
Its AC50 is 28.5 µM (active).

What does the source list for `O.O=S(=O)([O-])[O-].[Mn+2]`?
AC50 [3]: 18.8 µM (active); outcome [4]: inactive; outcome [5]: inactive; outcome [6]: inactive
